# Screening results: PubChem, several laboratories
# TRAIL sens C8: caspase-8 TRAIL sensitization; NB7+C8 cells + TRAIL, ATPlite viability luminescence; AID 624354; inhibition (viability loss, TRAIL sensitization), % at 10 µM; 360,000 compounds, 1% hits;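 active = compounds causing at least 50% loss of cell viability in the single-dose screen, relative to plate controls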
# TWEAK-Fn14 inh: TWEAK-Fn14 signaling inhibition; 360,000 compounds, 2% hits; TWEAK-stimulated Fn14 reporter cells, luciferase luminescence, 8 h; inhibition, % at 10 µM; AID 1159606; in the data active = inhibition above about 50%
# TROY signal inh: inhibitors of TROY-dependent NF-kB signaling; Q293 LMP1-TROYcd NF-kB luciferase reporter, 4 h; inhibition, % at 10 µM; 360,000 compounds, 0.98% hits;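 active = compounds whose plate-normalised and pattern-corrected inhibition of the luciferase reporter signal at the single screening dose is 50% or more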
# HIF-2a block: blocks HIF-2a reporter activity | 786-0 RCC cells HIF-2a reporter, luciferase luminescence, overnight | inhibition, % at 18.8 µM | 360,000 compounds, 0.72% hits | AID 624352;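 active = inhibition of the luminescence signal of 40% or more relative to plate controls, in a single-dose primary screen at 18.75 µM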
# HSP90 inh: inhibitors of HSP90 luciferase refolding in rabbit reticulocyte lysate; luciferase refolding luminescence, 3 h; inhibition, % at 5.6 µM; AID 1789; 290,000 compounds, 0.91% hits;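 active = inhibition above the screen-wide mean plus 3 SD, computed separately per campaign, cut at about 16% in these data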;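 also: 0% = DMSO wells and 100% = 60 µM geldanamycin wells; inhibitors lower the luminescence because luciferase stays unfolded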
# aSyn 5UTR inh: MLPCN primary screen, SNCA 5' untranslated region | alpha-synuclein 5'UTR reporter, inhibitor activity | 300,000 compounds, 0.82% hits | inhibition, % (tested at 7.5 µM); in the data active = inhibition above about 60%;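 also: H4 neuroglioblastoma cells stably carrying SNCA 5'UTR luciferase fusion; 0% = DMSO wells and 100% = positive control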
# Active calls of the source: *; nt = no result given. In the library only some 3.9% were active in any assay of this set; here they are far more common.
SMILES,TRAIL sens C8,TWEAK-Fn14 inh,TROY signal inh,HIF-2a block,HSP90 inh,aSyn 5UTR inh
COc1ccc(CC(N)c2csc(NC(=O)Nc3ccccc3Oc3ccccc3)n2)cc1 (stereo not drawn),43,-9,16,4,nt,nt
CC(C)n1c(=O)c2ccccc2n1Cc1cn(Cc2cccs2)nn1,3,1,5,6,nt,nt
CCCCC[C@H](O)/C=C/C1C(=O)C=C[C@H]1C/C=C\CCCC(=O)OC (stereo partly drawn),11,59*,12,17,nt,nt
CC(=O)Nc1nc2cc3c(cc2s1)OCCO3,-3,31,-46,-145,17*,-57
CC(=O)Nc1cccc(C(=O)/C=C/c2ccc(N(C)C)cc2)c1,4,-13,-64,-217,2,-71
O=C(CSc1nnc(-c2csc3c2CCCC3)o1)Nc1ccccc1,77*,9,42,-68,-2,38
O=C(Nc1ccc(NC(=O)c2cccc([N+](=O)[O-])c2)cc1)c1cccc([N+](=O)[O-])c1,-1,-8,-17,-88,3,-56
COc1ccc(C2c3ccc4ccccc4c3Oc3ncn(CCN4CCOCC4)c(=N)c32)cc1 (stereo not drawn),14,-1,17,27,-3,-13
CCN1CCN(c2cc(C)c3cc(NC(=S)N4CC(C)CC(C)C4)ccc3n2)CC1 (stereo not drawn),14,14,54*,6,6,-41
Cc1nc(Nc2nc3c(c(=O)[nH]2)CCC3)nc2ccccc12,11,69*,-36,-82,nt,126*
CCCCc1c(-c2ccccc2F)ncn1CCc1ccccc1OC,26,32,35,-32,nt,nt
Oc1c(CN2CCOCC2)cc(CN2CCOCC2)c(O)c1O,0,52*,5,3,nt,nt
COc1ccc2c(c1)c(C(C)=O)c(C)n2-c1ccccc1,0,26,20,12,-3,17
CCC(NCc1cccnc1)c1ccc(OC)c(OC)c1 (stereo not drawn),-17,1,4,19,nt,nt
COc1cc(CNc2ncnc3c2ncn3[C@H]2CN(Cc3ccc(Cl)cc3)C[C@@H](CO)O2)cc(OC)c1OC,-8,-6,-1,4,nt,nt
O=C1/C(=C/c2cccnc2)SC(=S)N1c1ccc(O)cc1,2,60*,29,20,0,11
c1ccc(-c2ccc(-c3nc(-c4ccccn4)no3)cc2)cc1,90*,106*,89*,83*,78*,147*
O=C(c1cc2nc(-c3ccc(F)cc3)cc(C(F)(F)F)n2n1)N1CCCCC1c1cccnc1 (stereo not drawn),22,61*,45,-4,4,18
COc1ccc(CCNC(=O)COC(=O)c2cc(S(=O)(=O)N3CCCC3)ccc2O)cc1,5,8,1,0,nt,nt
COCCn1c(=O)c2c(nc3n2CC(C)CN3CCc2ccccc2)n(C)c1=O (stereo not drawn),-5,0,-12,18,-1,67*
CCn1nc(C)cc1-c1nnc(SCC(=O)Nc2ccccc2)n1CCCOC,0,7,-4,16,1,-6
CCNC(=S)N=Nc1c(O)[nH]c2ccc(C(C)C)cc12,2,14,4,7,-3,63*
O=C(CCN=C1NS(=O)(=O)c2ccccc21)Nc1ccc(Cl)cc1F,-2,-5,3,-25,nt,nt
Cc1cccc(-c2cc3c(nn2)-c2ccccc2C3=O)c1,45,50*,-42,-172,4,-43
Cc1c(/C(O)=C2/C(=O)C(=O)N(CCN3CCOCC3)C2c2ccco2)cnn1-c1ccccc1 (stereo not drawn),7,85*,74*,-29,nt,nt
SMILES,TRAIL sens C8,TWEAK-Fn14 inh,TROY signal inh,HIF-2a block,HSP90 inh,aSyn 5UTR inh
COc1ccc(-c2cc(C3CCN(c4ccc(C(C)=O)cc4[N+](=O)[O-])CC3)[nH]n2)cc1,7,71*,74*,5,2,34
COc1ccc2c(c1OC)C(CC(C)=O)N1CCc3cc4c(cc3C1C2=O)OCO4 (stereo not drawn),-2,-13,-10,-14,nt,nt
COc1cc(O)c(C=Nc2ccccc2NS(=O)(=O)c2ccc(C)cc2)c(OC)c1,-20,-5,0,4,nt,nt
N/C(=N\OC(=O)c1cccc(Cl)c1)c1ccncc1,0,-41,-77,-154,2,-87
COC(=O)c1cc(NC(=O)CN(c2ccccc2OC)S(=O)(=O)c2ccccc2)ccc1Cl,-8,53*,14,27,3,24
Cc1cc(C)c2cc(C#N)c(N3CCCN(C(=S)NCCCN(C)C)CC3)nc2c1,17,-4,10,10,5,96*
